Test results from PubChem BioAssay.
Active and inactive are the calls of the source. Unless noted, the rule behind the calls is not given here.

What was measured:
[1] = A549 cell viability effects, profiling panel, calcein-AM fluorescence, 48 h, basal (AID 1162); conditions: higher = more signal; note: test concentration not given here
[2] = adipocyte viability effects, profiling panel, cell-based, 3T3-L1 adipocytes, calcein-AM fluorescence, 48 h, basal (AID 1163); conditions: 3T3-L1 adipocytes viability, higher = more signal; note: test concentration not given here
[3] = HepG2 cell viability effects, profiling panel, calcein-AM fluorescence, 48 h, basal (AID 1164); conditions: higher = more signal; note: test concentration not given here
[4] = MM1S cell viability effects, profiling panel, calcein-AM fluorescence, 48 h, basal (AID 1165); conditions: higher = more signal;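 note: viability of MM1S multiple myeloma cells under basal unstimulated conditions; test concentration not given here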
[5] = basal RPMI8226 viability, no added stimulus, profiling panel, cell-based, calcein-AM fluorescence, 48 h, PK04 Diversity Set (AID 1166); conditions: RPMI8226 myeloma viability, higher = more signal;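 note: cells grown under basal conditions without added stimulus; test concentration not given here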
[6] = basal HepG2 mitochondrial membrane potential changes, profiling panel, cell-based, JC-1 fluorescence, 24 h, 100 nL compound (AID 1167); conditions: higher = more signal; note: test concentration not given here
[7] = basal 3T3-L1 adipocyte mitochondrial potential changes, profiling panel, cell-based, JC-1 fluorescence, 3T3-L1 adipocytes, 24 h, 100 nL compound (AID 1168); conditions: JC-1 mitochondrial fluorescence, higher = more signal, called active from +8 up or from −8 down; note: test concentration not given here
[8] = basal RPMI8226 mitochondrial membrane potential changes, profiling panel, cell-based, JC-1 fluorescence, 24 h, 100 nL compound (AID 1169); conditions: RPMI8226 myeloma, JC-1 mitochondrial potential fluorescence, higher = more signal; note: test concentration not given here
[9] = basal MM1S mitochondrial membrane potential changes, profiling panel, cell-based, JC-1 fluorescence, 24 h, 100 nL compound (AID 1170); conditions: higher = more signal; note: test concentration not given here
[10] = A549 lung cancer cell viability effects, profiling panel, resazurin fluorescence, 24 h, PK04 Diversity Set (AID 1171); conditions: higher = more signal, called active from +8 up or from −8 down; note: test concentration not given here
[11] = HepG2 liver cancer cell viability effects, profiling panel, resazurin fluorescence, 24 h, PK04 Diversity Set (AID 1172); conditions: higher = more signal; note: test concentration not given here
[12] = basal S. cerevisiae growth modulation, no modifier, primary screen, OD600, strain BY4716, 24 h, basal condition (AID 1173); conditions: OD600, 24 h, higher = more signal, called active from +8 up or from −8 down
[13] = MM1S myeloma cell viability, profiling panel, resazurin fluorescence, basal, 24 h, PK04 Diversity Set (AID 1174); conditions: higher = more signal, called active from +8 up or from −8 down;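 note: MM1S multiple myeloma cell line; test concentration not given here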
[14] = target: Dihydroorotate dehydrogenase (quinone), mitochondrial (Plasmodium falciparum (isolate 3D7)) (UniProt Q08210); experiment: PfDHODH enzyme inhibitors, primary screen, biochemical, C-terminal His tag, absorbance 600 nm (AID 1175); conditions: DCIP absorbance 600 nm, higher = more signal, called active from +8 up or from −8 down;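 note: recombinant parasite enzyme with a five histidine tag at its C terminus; test concentration not given here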
[15] = P. aeruginosa biofilm formation inhibitors, primary screen, strain PAO1, LB-PBS medium, absorbance 600 nm (AID 1176); note: test concentration not given here; conditions: P. aeruginosa PAO1 growth/biofilm, A600, 12 h; higher = more signal
[16] = S. cerevisiae RM11-1a growth modifiers, primary screen, strain RM11-1a, OD600, basal, 24 h (AID 1177); conditions: OD600, 24 h, higher = more signal, called active from +8 up or from −8 down;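 note: cultures grown under basal conditions with no added stressor; test concentration not given here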
[17] = E. coli acrAB mutant growth effects, primary screen, E. coli filamentation inducers, strain DRC39, OD650, 24 h (AID 1178); conditions: higher = more signal, called active from +8 up or from −8 down;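 note: growth measured as culture turbidity by optical density at 650 nm; test concentration not given here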
[18] = E. coli acrAB mutant growth effects, primary screen, E. coli filamentation inducers, strain DRC39, OD650, 48 h (AID 1179);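 note: screen aims at cell division blockers that make cells filament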; conditions: E. coli DRC39 delta-acrAB growth, higher = more signal, called active from +8 up or from −8 down
[19] = RPMI8226 myeloma cell viability, profiling panel, resazurin fluorescence, basal, 24 h, PK04 Diversity Set (AID 1180); conditions: higher = more signal;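 note: RPMI8826 multiple myeloma cell line at 5000 cells per well; test concentration not given here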
[20] = target: E3 ubiquitin-protein ligase XIAP (Homo sapiens) (UniProt P98170); experiment: XIAP binders, primary screen, biophysical, small-molecule microarray, fluorescence 635 nm (AID 1181); conditions: small-molecule microarray binding, higher = more signal;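 note: score merges 667 nm emission and signal to noise over triplicate slides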
Chain of E3 ubiquitin-protein ligase XIAP (Homo sapiens) (P98170 whole entry, looked up): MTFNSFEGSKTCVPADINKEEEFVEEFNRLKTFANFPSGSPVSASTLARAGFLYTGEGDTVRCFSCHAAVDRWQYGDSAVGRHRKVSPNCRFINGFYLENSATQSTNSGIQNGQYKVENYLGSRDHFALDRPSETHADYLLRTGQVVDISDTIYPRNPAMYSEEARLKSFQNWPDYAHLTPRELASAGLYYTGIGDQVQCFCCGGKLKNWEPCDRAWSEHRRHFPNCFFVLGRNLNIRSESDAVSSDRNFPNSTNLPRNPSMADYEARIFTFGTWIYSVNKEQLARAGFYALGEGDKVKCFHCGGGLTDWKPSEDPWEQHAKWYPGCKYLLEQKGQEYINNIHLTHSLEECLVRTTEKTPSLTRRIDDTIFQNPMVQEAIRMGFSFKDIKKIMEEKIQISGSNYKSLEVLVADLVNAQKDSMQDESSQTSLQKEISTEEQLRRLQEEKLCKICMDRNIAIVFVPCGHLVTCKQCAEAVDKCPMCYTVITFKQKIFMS

Chain of Dihydroorotate dehydrogenase (quinone), mitochondrial (Plasmodium falciparum (isolate 3D7)) (Q08210 whole entry, looked up): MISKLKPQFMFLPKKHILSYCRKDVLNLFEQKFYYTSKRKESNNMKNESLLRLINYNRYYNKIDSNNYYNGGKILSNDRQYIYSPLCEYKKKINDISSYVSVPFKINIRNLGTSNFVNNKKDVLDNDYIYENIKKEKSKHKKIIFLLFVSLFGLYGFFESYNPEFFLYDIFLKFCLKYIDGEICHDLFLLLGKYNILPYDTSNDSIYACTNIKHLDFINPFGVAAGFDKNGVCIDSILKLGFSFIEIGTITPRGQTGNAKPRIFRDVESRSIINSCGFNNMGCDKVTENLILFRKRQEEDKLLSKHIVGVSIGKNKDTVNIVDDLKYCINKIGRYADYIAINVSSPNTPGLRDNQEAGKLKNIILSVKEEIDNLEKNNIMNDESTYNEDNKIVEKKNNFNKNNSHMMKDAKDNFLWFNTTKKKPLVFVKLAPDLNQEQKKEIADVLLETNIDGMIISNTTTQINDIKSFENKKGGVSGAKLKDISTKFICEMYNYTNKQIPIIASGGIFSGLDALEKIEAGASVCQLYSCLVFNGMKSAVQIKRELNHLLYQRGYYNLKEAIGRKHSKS

Row | SMILES | z-score [1] | z-score [2] | z-score [3] | z-score [4] | z-score [5] | z-score [6] | z-score [7] | z-score [8] | z-score [9] | z-score [10] | z-score [11] | z-score [12] | z-score [13] | composite z-score [14] | z-score [15] | z-score [16] | z-score [17] | z-score [18] | z-score [19] | composite z-score [20]
1 | CCOC(=O)C=Cc1cccc(OC)c1O | -0.364 | 0.532 | -0.834 | 0.408 | -1.61 | -0.94 | 0.151 (inactive) | -0.149 | -1.25 | -0.787 (inactive) | -0.537 | -6.47 (inactive) | -0.649 (inactive) | -1.15 (inactive) | -2.06 (inactive) | -1.34 (inactive) | -0.597 (inactive) | -1.03 (inactive) | -1.07 | 0.0036
2 | CN1C(=O)C2C=CC(C(O)C=Cc3ccc([N+](=O)[O-])cc3)N(N3CCCCC3)C2C1=O (stereo not given) | -1.1 | -1.15 | -0.382 | -0.351 | 0.107 | -1.77 | -1.31 (inactive) | -0.834 | -0.4 | -0.244 (inactive) | -0.559 | -1.42 (inactive) | -1.42 (inactive) | -0.358 (inactive) | 1.01 (inactive) | -0.555 (inactive) | -0.685 (inactive) | -0.397 (inactive) | -1.88 | 0.142
3 | CN1C(=O)C2C=CC(C(O)c3ccccc3)N(NC(=O)OC(C)(C)C)C2C1=O (stereo not given) | -1.66 | 0.103 | -0.983 | -0.965 | -0.386 | -1.22 | -0.0572 (inactive) | -0.306 | 0.32 | -0.449 (inactive) | -1.24 | 1.34 (inactive) | -0.749 (inactive) | 0.802 (inactive) | 0.31 (inactive) | 1.18 (inactive) | -0.68 (inactive) | -0.454 (inactive) | -0.0265 | 0.0338
4 | CCOC(=O)C[C@H]1[C@H](OC(=O)c2ccc(C(=O)c3ccccc3)cc2)[C@@H](NC(=O)c2ccc3ccccc3n2)c2cc(OCCCO)ccc2N1C(=O)c1ccc2ccccc2n1 | 0.602 | -0.402 | 0.674 | -0.367 | -0.0521 | 1.24 | 1.63 (inactive) | -0.0794 | 0.215 | 1.04 (inactive) | 0.44 | -0.0495 (inactive) | 0.433 (inactive) | 0.681 (inactive) | 0.808 (inactive) | 0.081 (inactive) | 0.322 (inactive) | 0.388 (inactive) | 0.416 | -0.0525
5 | COCCOC(=O)N1C(=O)[C@@]2(c3cc(C#CCC(C(=O)OC)C(=O)OC)ccc31)[C@H](c1ccccc1OCCO)N1[C@H](c3ccccc3)[C@H](c3ccccc3)OC(=O)[C@H]1[C@@H]2C(=O)Nc1nc2ccccc2s1 | 1.7 | 0.321 | 1.4 | -0.569 | -0.922 | -2.31 | 0.844 (inactive) | -0.76 | -0.578 | -0.0543 (inactive) | 0.513 | -0.561 (inactive) | 0.951 (inactive) | -1.19 (inactive) | 3.41 (inactive) | -0.929 (inactive) | 1.28 (inactive) | 1.76 (inactive) | 0.599 | -0.0785
6 | CCOC(=O)C1=C[C@@H](C(C)(C)C)N(S(=O)(=O)c2ccc(C)cc2)[C@H]1c1ccc(Cl)c(Cl)c1 | -0.292 | -0.257 | -1.36 | -0.266 | -0.986 | 4.44 | -1.66 (inactive) | -0.981 | -1.33 | -2.26 (inactive) | -0.331 | 1.63 (inactive) | -1.01 (inactive) | 0.89 (inactive) | 0.546 (inactive) | 1.26 (inactive) | -0.723 (inactive) | -0.398 (inactive) | -2.92 | -0.0351
7 | O=c1cccc(-c2ccc3ccccc3c2)o1 | -0.996 | -0.696 | -0.644 | -0.332 | -0.406 | -1.31 | 0.529 (inactive) | 0.463 | -0.288 | -0.223 (inactive) | -0.321 | -16.1 (active) | 0.2 (inactive) | -1.14 (inactive) | -0.281 (inactive) | -2.6 (inactive) | 0.632 (inactive) | 0.159 (inactive) | 0.37 | 0.0754
8 | Cc1ccc(F)cc1S(=O)(=O)N[C@@H]1CCN(Cc2ccc(C(F)(F)F)cc2)C1 | -0.455 | -1.68 | -1.82 | -2.4 | -2.09 | -3.18 | -0.332 (inactive) | -0.615 | -1.75 | -0.196 (inactive) | -0.29 | -10.8 (active) | -0.529 (inactive) | -0.315 (inactive) | -0.553 (inactive) | 0.338 (inactive) | 0.0136 (inactive) | -1.2 (inactive) | -0.979 | -0.177
9 | COc1ccc([Si](C)(C)[C@H]2[C@H](CC(=O)N3CCC[C@H]3CO)O[C@@]3(C(=O)N(c4ccccc4)c4ccccc43)[C@@H]2C)cc1 | 1.35 | 0.42 | 0.628 | 1.63 | 0.912 | 2.53 | -0.667 (inactive) | 0.421 | -0.947 | 1.63 (inactive) | 1.75 | -2.26 (inactive) | 1.55 (inactive) | 0.0873 (inactive) | 0.826 (inactive) | -1.81 (inactive) | 1.21 (inactive) | 1.49 (inactive) | 0.843 | -0.167
